Results from PubChem BioAssay (Tox21).
Records with an inconclusive call do not appear. Active and inactive are the calls of the source. Unless noted, calls come from the whole dose curve; as a rule, active = well fitted curve in the direction sought with a large enough effect in the repeat runs; inconclusive = weak or mixed curves; inactive = no such curve, though single readings can be large; an effect the other way counts as inactive or inconclusive.

How the values were obtained:
[1] = target: Progesterone receptor (Homo sapiens) (UniProt P06401); experiment: qHTS assay to identify small molecule agonists of the progesterone receptor (PR) signaling pathway (AID 1346784; calls by dose curve; note: nearly all actives have a fitted effect of over 30% in size)
How it was run: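 Agonist qHTS: compounds pinned onto 3,000 PR-UAS-bla HEK 293T cells per well in charcoal-stripped serum medium, 16hr at 37C, then beta-lactamase activity measured by LiveBLAzer FRET fluorescence after 2 hours at room temperature.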

[2] = target: Progesterone receptor (Homo sapiens) (UniProt P06401); experiment: qHTS assay to identify small molecule antagonists of the progesterone receptor (PR) signaling pathway (AID 1346795; active = well fitted inhibition curve with a large enough effect in the signal ratio in the repeat runs, not every such curve was filed as active; the % refers to the signal ratio)
How it was run: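 Antagonist mode with agonist R5020 at 1 nM final and 16 hr incubation at 37C. Reporter was beta-lactamase driven by UAS in HEK293T (PR-UAS-bla), 2% charcoal-stripped serum; signal from LiveBLAzer FRET substrate, 2 hr at room temperature.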

[3] = qHTS assay to identify small molecule antagonists of the progesterone receptor (PR) signaling pathway - cell viability counter screen (AID 1346798); note: series mostly up to about 92 µM; nearly all actives have a fitted effect of over 50% in size
How it was run: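 Cytotoxicity read as CellTiter-Glo luminescence (30 min, room temperature) in the same wells as the beta-lactamase readout. HEK293T PR-UAS-bla cells in charcoal-stripped 2% FBS received compound and R5020, then 16 h at 37C, 5% CO2.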

[4] = qHTS assay to identify small molecule agonists of the progesterone receptor (PR) signaling pathway - cell viability counter screen (AID 1346799; calls by dose curve; note: nearly all actives have a fitted effect of over 45% in size)
How it was run: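 Cytotoxicity measured by CellTiter-Glo luminescence (30 min, RT) in the same wells as the PR beta-lactamase agonist read. Those HEK293T cells had 16 h compound treatment at 37 C in 2% charcoal-stripped FBS medium.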

[5] = qHTS assay to identify small molecule antagonists of the TGF-beta/Smad signaling pathway - cell viability counter screen (AID 1346824); note: nearly all actives have a fitted effect of over 50% in size
How it was run: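 Cytotoxicity counter-screen run in the same wells as the beta-lactamase Smad reporter read: CellTiter-Glo luminescence after 30 min at room temperature. HEK 293T SBE-bla cells had 5 hr compound exposure at 37 C with TGF-beta1 (0.25 ng/mL stock).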

[6] = qHTS assay to identify small molecule agonists of the TGF-beta/Smad signaling pathway - cell viability counter screen (AID 1346829); note: top concentration of the series differs between compounds; nearly all actives have a fitted effect of over 45% in size
How it was run: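 After overnight seating at 37 C and 5% CO2, reporter cells got compounds for 5 hr and FRET substrate for 2 hr; cell viability then came from CellTiter-Glo luminescence.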

[7] = qHTS assay to identify small molecule agonists of the TGF-beta/Smad signaling pathway (AID 1346859; active = well fitted activation curve with a large enough effect in the signal ratio in the repeat runs, not every such curve was filed as active; the % refers to the signal ratio; note: series mostly up to about 77 µM)
How it was run: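 Fluorescence (ex 405 nm; em 460 and 530 nm) was read 2 h after LiveBLAzer FRET substrate at RT. The preceding compound treatment of overnight-plated SBE-bla HEK293T cells lasted 5 h at 37 C.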

[8] = target: Thyrotropin-releasing hormone receptor (Homo sapiens) (UniProt P34981); experiment: qHTS assay to identify small molecule antagonists of the thyrotropin-releasing hormone receptor (TRHR) signaling pathway (AID 1346877; active = well fitted inhibition curve with a large enough effect in the repeat runs, not every such curve was filed as active; note: series mostly up to about 51 µM)
How it was run: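 Intracellular calcium fluorescence, read kinetically every second over 3 min, reports TRH-evoked signalling in HEK293 cells carrying TRHR. Test compounds were added 5 min ahead of a 1 nM TRH challenge.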

[9] = target: Thyrotropin-releasing hormone receptor (Homo sapiens) (UniProt P34981); experiment: qHTS assay to identify small molecule agonists of the thyrotropin-releasing hormone receptor (TRHR) signaling pathway (AID 1346891; calls by dose curve; note: series mostly up to about 58 µM)
How it was run: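 Agonist-mode intracellular calcium readout: kinetic fluorescence over 3 min at 1 s intervals after compound addition to TRHR-HEK293 cells (18 h seeded, 2 h dye-loaded at 37 C). Fifteen concentrations, triplicates.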

[10] = Human pregnane X receptor (PXR) small molecule agonists, qHTS cell viability counter screen (AID 1346977); note: nearly all actives have a fitted effect of over 50% in size
How it was run: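 Same-well viability read: CellTiter-Fluor added after 23 hr compound exposure, fluorescence measured 1 hr later. Cells were PXR-Luc HepG2 seeded at 2,000/well in 5% charcoal-stripped FBS medium, rested 5 hr before dosing at 37 C.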

[11] = Caspase-3/7 induction in HepG2 cells by small molecules, qHTS assay (AID 1346978); note: nearly all actives have a fitted effect of over 15% in size
How it was run: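 Caspase-3/7 induction was measured by Caspase-Glo 3/7 luminescence (30 min, room temperature) after a 17 hr compound exposure of wild-type HepG2 cells seeded at 2,000 per well and pre-incubated 5 hr.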

[12] = Caspase-3/7 induction in CHO-K1 cells by small molecules, qHTS cell viability counter screen (AID 1346979); note: nearly all actives have a fitted effect of over 35% in size
How it was run: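 Cytotoxicity counter screen: CellTiter-Fluor added to compound-treated wild-type CHO-K1 cells at 16 h (37C, 5% CO2), fluorescence measured 1 h later; same wells as caspase-3/7 measurement.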

[13] = Caspase-3/7 induction in CHO-K1 cells by small molecules, qHTS assay (AID 1346980); note: nearly all actives have a fitted effect of over 15% in size
How it was run: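 Luminescent Caspase-Glo 3/7 read (30min, room temperature) quantified apoptosis induction. Cells were wild-type CHO-K1, treated with compound for 17hr at 37 C and 5% CO2.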

[14] = Caspase-3/7 induction in HepG2 cells by small molecules, qHTS cell viability counter screen (AID 1346981); note: series mostly up to about 92 µM; nearly all actives have a fitted effect of over 30% in size
How it was run: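 HepG2, WT, 2,000 cells/well; 5 hr pre-incubation 37 C/5% CO2; compound pin-transferred from DMSO; 16 hr exposure; CellTiter-Fluor, 1 hr; fluorescence read.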

[15] = target: Nuclear receptor subfamily 1 group I member 2 (Homo sapiens) (UniProt O75469); experiment: Human pregnane X receptor (PXR) small molecule agonists, qHTS assay (AID 1346982); note: nearly all actives have a fitted effect of over 35% in size
How it was run: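 Luciferase signal from ONE-Glo (30 min, room temperature) measured activation of hPXR-driven CYP3A4 reporter expression in PXR-Luc HepG2 cells treated with compounds for 24 hr at 37 C.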

[16] = target: Cytochrome P450 2D6 (Homo sapiens) (UniProt P10635); experiment: Cytochrome P450 Family 2 Subfamily D Member 6 (CYP2D6) small molecule antagonists: luciferase reporter qHTS assay (AID 1671196); note: series mostly up to about 120 µM; nearly all actives have a fitted effect of over 50% in size
How it was run: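 Read-out is luminescence from luciferin formed by CYP2D6 turnover of a proluciferin substrate, recorded as relative luminescence units. Reactions ran 1 h at room temperature after NADPH regeneration solution was added.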

[17] = target: Cytochrome P450 2C19 (Homo sapiens) (UniProt P33261); experiment: Cytochrome P450 Family 2 Subfamily C Member 19 (CYP2C19) small molecule antagonists: luciferase reporter qHTS assay (AID 1671197); note: series mostly up to about 120 µM; nearly all actives have a fitted effect of over 65% in size
How it was run: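 Inhibition of CYP2C19 was scored from loss of luminescence in a P450-Glo proluciferin substrate assay, NADPH-started and run 1 h at 37C, with ketoconazole as positive control.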

[18] = target: Nuclear receptor subfamily 1 group I member 2 (Rattus norvegicus) (UniProt Q9R1A7); experiment: Rat pregnane X receptor (rPXR) activation by small molecules, qHTS assay (AID 1346983); conditions: rPXR luciferase reporter cells, One-Glo luminescence, 24 h; stronger effect = higher value; note: nearly all actives have a fitted effect of over 20% in size
How it was run: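 Luminescent readout (One-Glo luciferase, 30 min room temperature) followed 24 hr compound treatment at 37 C of rPXR cells plated 2,000 per well and preincubated 5hr; qHTS format with compounds delivered in DMSO.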

[19] = target: Nuclear receptor subfamily 1 group I member 2 (Homo sapiens) (UniProt O75469); experiment: CYP3A4 induction through human pregnane X receptor (PXR) by small molecules, qHTS assay (AID 1346984); note: nearly all actives have a fitted effect of over 40% in size
How it was run: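 Luminescence readout: luciferase signal after One-Glo (30 min, room temperature), following 3 h at 37C with 3uM final Luciferin-IPA P450 substrate. Cells were DPX-2 (HepG2, PXR/CYP3A4-luc co-transfected) dosed for 24 h.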

[20] = target: Nuclear receptor subfamily 1 group I member 2 (Homo sapiens) (UniProt O75469); experiment: Human pregnane X receptor (PXR) activation by small molecules, qHTS assay (AID 1346985); note: nearly all actives have a fitted effect of over 40% in size
How it was run: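 DPX-2 cells (HepG2 co-transfected with a PXR response element and a CYP3A4-promoter luciferase construct) were seeded at 2,000 per well, rested 5 hr at 37C, then exposed to DMSO-dissolved compounds for 24 hr. Activation was read as luciferase luminescence.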
% is set by controls: 0 for no effect and ±100 for the full control effect.

Sequence of Progesterone receptor (Homo sapiens) (P06401 whole entry, looked up): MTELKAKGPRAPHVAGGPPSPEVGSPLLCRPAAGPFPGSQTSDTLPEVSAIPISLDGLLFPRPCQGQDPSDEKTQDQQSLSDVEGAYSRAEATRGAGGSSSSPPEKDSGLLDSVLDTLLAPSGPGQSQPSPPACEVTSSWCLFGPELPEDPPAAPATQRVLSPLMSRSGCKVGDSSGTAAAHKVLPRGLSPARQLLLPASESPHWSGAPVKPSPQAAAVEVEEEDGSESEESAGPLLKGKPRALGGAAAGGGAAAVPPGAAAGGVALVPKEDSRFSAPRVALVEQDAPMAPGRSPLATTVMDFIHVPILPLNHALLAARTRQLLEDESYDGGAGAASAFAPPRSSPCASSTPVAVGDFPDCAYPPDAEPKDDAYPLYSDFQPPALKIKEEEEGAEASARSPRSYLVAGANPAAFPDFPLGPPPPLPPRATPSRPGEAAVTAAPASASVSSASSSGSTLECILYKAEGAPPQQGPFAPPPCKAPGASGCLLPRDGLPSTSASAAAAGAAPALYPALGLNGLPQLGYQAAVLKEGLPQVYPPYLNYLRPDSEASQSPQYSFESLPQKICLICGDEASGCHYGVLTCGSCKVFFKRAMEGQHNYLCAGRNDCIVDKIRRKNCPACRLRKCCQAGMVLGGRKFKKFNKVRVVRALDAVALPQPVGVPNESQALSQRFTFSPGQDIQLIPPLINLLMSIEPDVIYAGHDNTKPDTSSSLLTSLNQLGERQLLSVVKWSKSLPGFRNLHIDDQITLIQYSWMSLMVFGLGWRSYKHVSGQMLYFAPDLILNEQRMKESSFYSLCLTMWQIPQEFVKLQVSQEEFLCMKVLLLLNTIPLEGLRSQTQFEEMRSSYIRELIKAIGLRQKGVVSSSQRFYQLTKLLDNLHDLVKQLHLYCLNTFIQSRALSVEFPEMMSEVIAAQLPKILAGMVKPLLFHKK
Sequence of Cytochrome P450 2D6 (Homo sapiens) (P10635 whole entry, looked up): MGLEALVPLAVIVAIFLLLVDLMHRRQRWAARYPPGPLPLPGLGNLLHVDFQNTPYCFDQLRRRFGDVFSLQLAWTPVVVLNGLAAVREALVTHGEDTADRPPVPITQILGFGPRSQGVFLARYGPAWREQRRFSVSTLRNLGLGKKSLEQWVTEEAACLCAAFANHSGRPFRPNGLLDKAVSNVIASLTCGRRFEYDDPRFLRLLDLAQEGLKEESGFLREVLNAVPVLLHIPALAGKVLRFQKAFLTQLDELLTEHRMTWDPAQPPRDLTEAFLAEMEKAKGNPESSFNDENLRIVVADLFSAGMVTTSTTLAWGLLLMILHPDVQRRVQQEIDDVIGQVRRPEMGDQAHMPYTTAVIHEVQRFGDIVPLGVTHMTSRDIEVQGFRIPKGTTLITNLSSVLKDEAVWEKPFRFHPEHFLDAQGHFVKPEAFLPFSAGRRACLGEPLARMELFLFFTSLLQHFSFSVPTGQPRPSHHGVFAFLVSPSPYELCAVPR
Sequence of Thyrotropin-releasing hormone receptor (Homo sapiens) (P34981 whole entry, looked up): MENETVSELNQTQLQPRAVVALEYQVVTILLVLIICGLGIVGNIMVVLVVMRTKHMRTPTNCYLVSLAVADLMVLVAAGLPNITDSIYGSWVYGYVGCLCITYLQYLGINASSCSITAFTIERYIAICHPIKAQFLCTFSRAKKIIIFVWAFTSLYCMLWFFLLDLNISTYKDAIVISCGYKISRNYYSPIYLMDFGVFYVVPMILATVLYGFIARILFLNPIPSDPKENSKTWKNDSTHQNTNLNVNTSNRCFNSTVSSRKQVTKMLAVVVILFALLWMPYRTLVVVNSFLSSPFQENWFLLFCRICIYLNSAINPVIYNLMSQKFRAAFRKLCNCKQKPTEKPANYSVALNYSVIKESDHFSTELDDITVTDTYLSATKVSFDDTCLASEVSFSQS
Sequence of Cytochrome P450 2C19 (Homo sapiens) (P33261 whole entry, looked up): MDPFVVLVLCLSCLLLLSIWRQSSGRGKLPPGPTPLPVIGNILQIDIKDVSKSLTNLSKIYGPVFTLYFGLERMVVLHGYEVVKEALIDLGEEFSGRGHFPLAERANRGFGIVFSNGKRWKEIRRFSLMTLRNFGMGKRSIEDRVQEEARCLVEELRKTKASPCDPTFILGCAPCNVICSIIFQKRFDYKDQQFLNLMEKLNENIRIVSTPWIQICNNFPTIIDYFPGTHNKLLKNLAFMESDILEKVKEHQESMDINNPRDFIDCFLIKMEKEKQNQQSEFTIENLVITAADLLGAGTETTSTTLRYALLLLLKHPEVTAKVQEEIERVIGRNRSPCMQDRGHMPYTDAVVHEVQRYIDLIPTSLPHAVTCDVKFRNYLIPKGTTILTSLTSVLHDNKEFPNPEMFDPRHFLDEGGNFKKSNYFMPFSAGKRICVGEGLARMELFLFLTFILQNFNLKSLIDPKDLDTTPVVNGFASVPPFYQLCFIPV
Sequence of Nuclear receptor subfamily 1 group I member 2 (Homo sapiens) (O75469 whole entry, looked up): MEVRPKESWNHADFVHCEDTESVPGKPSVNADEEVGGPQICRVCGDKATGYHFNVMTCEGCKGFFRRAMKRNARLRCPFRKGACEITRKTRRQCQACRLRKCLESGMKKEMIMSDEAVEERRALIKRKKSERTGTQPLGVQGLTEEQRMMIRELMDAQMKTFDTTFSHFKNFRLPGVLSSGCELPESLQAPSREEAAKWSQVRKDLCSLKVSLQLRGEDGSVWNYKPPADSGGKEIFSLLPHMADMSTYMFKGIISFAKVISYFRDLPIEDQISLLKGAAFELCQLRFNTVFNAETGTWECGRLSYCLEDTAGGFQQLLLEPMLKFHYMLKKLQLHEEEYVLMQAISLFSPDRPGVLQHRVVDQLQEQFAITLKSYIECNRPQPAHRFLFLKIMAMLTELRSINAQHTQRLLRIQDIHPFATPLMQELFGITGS
Sequence of Nuclear receptor subfamily 1 group I member 2 (Rattus norvegicus) (Q9R1A7 whole entry, looked up): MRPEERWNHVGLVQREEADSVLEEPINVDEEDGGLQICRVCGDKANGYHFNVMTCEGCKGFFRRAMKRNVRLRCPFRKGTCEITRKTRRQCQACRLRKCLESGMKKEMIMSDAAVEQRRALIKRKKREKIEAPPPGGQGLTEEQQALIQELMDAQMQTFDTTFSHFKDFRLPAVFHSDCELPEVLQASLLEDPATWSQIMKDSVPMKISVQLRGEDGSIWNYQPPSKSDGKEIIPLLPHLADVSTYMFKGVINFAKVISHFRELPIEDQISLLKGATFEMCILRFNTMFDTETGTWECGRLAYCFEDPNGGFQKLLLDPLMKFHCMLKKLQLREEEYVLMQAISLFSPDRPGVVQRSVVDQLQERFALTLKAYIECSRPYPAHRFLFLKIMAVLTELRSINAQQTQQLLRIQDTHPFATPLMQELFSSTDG

COc1ccc([C@@H]2CC(=O)c3c(O)cc(O[C@@H]4O[C@H](CO[C@@H]5O[C@@H](C)[C@H](O)[C@@H](O)[C@H]5O)[C@@H](O)[C@H](O)[C@H]4O)cc3O2)cc1OC
inactive: Potency [1] | Potency [2] | Potency [3] | Potency [4] | Potency [5] | Potency [6] | Potency [7] | Potency [8] | outcome [9] | Potency [10] | Potency [11] | Potency [12] | Potency [13] | Potency [14] | Potency [15] | Potency [16]

O=Cc1ccc(CO)o1
inactive: Potency [1] | Potency [2] | Potency [3] | Potency [4] | Potency [5] | Potency [6] | Potency [7] | Potency [8] | outcome [9] | Potency [10] | Potency [11] | Potency [12] | Potency [13] | Potency [14] | Potency [15] | Potency [16]

COC(=O)/C=C\C(=O)OC
inactive: Potency [1] | Potency [2] | Potency [3] | Potency [4] | Potency [5] | Potency [6] | Potency [7] | Potency [8] | outcome [9] | Potency [10] | Potency [11] | Potency [12] | Potency [13] | Potency [14] | Potency [15] | Potency [16] | Potency [17]

O=C1C(N(CO)C(=O)NCO)N(CO)C(=O)N1CO (centres undefined)
inactive: Potency [1] | Potency [2] | Potency [3] | Potency [4] | Potency [5] | Potency [6] | Potency [7] | Potency [8] | outcome [9] | Potency [10] | Potency [11] | Potency [12] | Potency [13] | Potency [14] | Potency [15] | Potency [16] | Potency [17]

CC1(C)C(=O)N(Cl)C(=O)N1Cl
inactive: Potency [1] | Potency [2] | Potency [3] | Potency [4] | Potency [5] | Potency [6] | Potency [7] | Potency [8] | outcome [9] | Potency [10] | Potency [11] | Potency [12] | Potency [13] | Potency [14] | Potency [15] | Potency [16]

CCCCC(CC)COC(=O)c1ccc(C(=O)OCC(CC)CCCC)cc1 (centres undefined)
inactive: Potency [1] | Potency [2] | Potency [3] | Potency [4] | Potency [5] | Potency [6] | Potency [7] | Potency [8] | outcome [9] | Potency [10] | Potency [11] | Potency [12] | Potency [13] | Potency [14] | Potency [15] | Potency [16] | Potency [17]

OCC(O)CS (centres undefined)
inactive: Potency [1] | Potency [2] | Potency [3] | Potency [4] | Potency [5] | Potency [6] | Potency [7] | Potency [8] | outcome [9] | Potency [10] | Potency [11] | Potency [13] | Potency [14] | Potency [15] | max activation [18] -1.93% | Potency [19] | outcome [20] | Potency [16] | Potency [17]

N#CCC(=O)O
inactive: Potency [1] | Potency [2] | Potency [3] | Potency [4] | Potency [5] | Potency [6] | Potency [7] | Potency [8] | outcome [9] | Potency [10] | Potency [11] | Potency [12] | Potency [13] | Potency [14] | Potency [16] | Potency [17]
